The campaign covered roughly 310,000 compounds. About 2,200 (0.71%) showed an effect of 50% or more. Effects have a minus sign here. This excerpt belongs to a sample that is enriched for strong results.

The target of the assay is human ether-à-go-go-related gene (hERG) potassium channel (human, UniProt Q12809). Description: primary screen, population patch clamp on CHO cells stably expressing hERG; higher = less effect of the substance.
Chain of human ether-à-go-go-related gene (hERG) potassium channel (Q12809 whole entry, looked up): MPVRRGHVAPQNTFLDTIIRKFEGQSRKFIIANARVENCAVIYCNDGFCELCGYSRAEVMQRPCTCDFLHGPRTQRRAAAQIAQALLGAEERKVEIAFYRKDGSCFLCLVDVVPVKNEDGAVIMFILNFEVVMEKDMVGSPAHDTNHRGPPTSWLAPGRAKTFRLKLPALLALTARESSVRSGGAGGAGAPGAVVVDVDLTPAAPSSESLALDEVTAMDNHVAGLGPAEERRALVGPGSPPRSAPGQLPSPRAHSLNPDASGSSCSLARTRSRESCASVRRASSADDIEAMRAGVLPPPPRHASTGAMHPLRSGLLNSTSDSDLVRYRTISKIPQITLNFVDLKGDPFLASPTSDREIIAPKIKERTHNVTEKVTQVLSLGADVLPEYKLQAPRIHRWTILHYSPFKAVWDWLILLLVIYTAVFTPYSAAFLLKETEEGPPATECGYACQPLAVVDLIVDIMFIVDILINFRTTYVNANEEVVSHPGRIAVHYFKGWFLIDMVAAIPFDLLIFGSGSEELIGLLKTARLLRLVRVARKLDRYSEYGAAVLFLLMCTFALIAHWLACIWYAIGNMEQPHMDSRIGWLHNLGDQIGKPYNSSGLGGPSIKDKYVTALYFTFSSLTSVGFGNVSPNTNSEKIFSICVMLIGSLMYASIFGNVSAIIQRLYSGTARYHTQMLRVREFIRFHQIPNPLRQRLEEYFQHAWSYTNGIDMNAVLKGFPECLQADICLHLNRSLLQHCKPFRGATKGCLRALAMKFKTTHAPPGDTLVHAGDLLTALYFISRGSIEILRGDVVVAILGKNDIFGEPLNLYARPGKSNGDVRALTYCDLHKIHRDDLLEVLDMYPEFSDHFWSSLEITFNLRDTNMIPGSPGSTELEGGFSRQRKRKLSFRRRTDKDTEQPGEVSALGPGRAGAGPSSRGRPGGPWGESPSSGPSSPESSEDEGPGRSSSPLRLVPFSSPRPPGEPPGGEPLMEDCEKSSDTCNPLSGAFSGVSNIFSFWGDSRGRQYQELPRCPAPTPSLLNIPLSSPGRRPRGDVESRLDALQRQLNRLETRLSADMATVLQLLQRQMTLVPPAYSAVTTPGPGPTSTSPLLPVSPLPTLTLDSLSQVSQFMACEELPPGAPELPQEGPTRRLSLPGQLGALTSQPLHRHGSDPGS
In the case of `O=C(CCc1nnc(CCc2ccccc2)o1)NC(c1cccnc1)C(F)(F)F` (stereo not drawn), the “hERG current change (%, negative = inhibition) at 1uM” value worked out at -0.569%.

Take `O=C(c1ccc(OC2CCN(CCc3ccccc3)CC2)cc1)N1CCCC1`: the “hERG current change (%, negative = inhibition) at 1uM” value is -1.63%. Regarding `COc1ccc(-c2csc(NC(=O)CN3C(=O)NC4(CCCC4)C3=O)n2)cc1`, the “hERG current change (%, negative = inhibition) at 1uM” value is 1.42%. Under `CCN1CCC(N2CCN(c3ccc(Cl)cc3)CC2)CC1` stands 10.7%; under `Cc1ccccc1Nc1nc(N)nc(CN2CCN(Cc3ccc4c(c3)OCO4)CC2)n1`, -45.4%; under `CC1CCCCC1NC(=O)CCNS(=O)(=O)c1ccc(Cl)cc1` (stereo not drawn), 7.29%. For `Cc1ccc(S(=O)(=O)c2cc3c(=O)n4ccccc4nc3n(CC3CCCO3)c2=N)cc1C` (stereo not drawn) the value was 9.33%; for `O=C(Nc1ccc2c(c1)OCO2)C1CCN(C(=O)c2ccc(Cl)cc2)CC1`, -59.6%; for `O=C(Cn1cnc2c(NC(=O)OCc3ccccc3)ncnc21)NCc1ccccn1`, 0.393%. For `Cn1c(CSCc2ccccc2Cl)nnc1SCC(=O)Nc1nccs1` the value was 2.67%.

As for `CCOC(=O)C(=CNNc1c(C)csc1C(=O)OC)C(=O)OCC`, the “hERG current change (%, negative = inhibition) at 1uM” value is given as 16.7%. Take `CCCCCCCn1c(=N)n(CC(O)c2ccco2)c2ccccc21.Cl` (stereo not drawn): the “hERG current change (%, negative = inhibition) at 1uM” value is -76.8%.

As to `CN(Cc1cccc2cnccc12)C(=O)CCc1nnc(CCc2ccccc2)o1`, the “hERG current change (%, negative = inhibition) at 1uM” value is recorded as -5.46%. Under `OCCN(Cc1nc(-c2ccc3c(c2)OCO3)no1)Cc1cccs1` stands 7.42%; under `CCOC(=O)C1(CCc2ccccc2)CCN(Cc2cnc(N(C)C)s2)CC1`, -86.4%; under `OCCC1CN(Cc2ccn[nH]2)CCN1Cc1ccc(F)c(F)c1` (stereo not drawn), 8.07%. For `COc1ccc(NC2CCCN(C(=O)CSc3ccccc3)C2)cc1` (stereo not drawn) the value was 8.31%. Turning to `Cc1cccc2cc(-c3nc4c(C)cccn4c3NCc3ccco3)c(=O)[nH]c12`, the “hERG current change (%, negative = inhibition) at 1uM” value is 2.58%.

Take `[O-]/C(=C(\C(=S)NCc1ccccc1)[n+]1ccccc1)c1ccc(Cl)s1`: the “hERG current change (%, negative = inhibition) at 1uM” value is listed as 0.527%. Under `OCCC1CN(Cc2cccn2-c2ccccn2)CCN1Cc1ccccc1` (stereo not drawn) stands -61.4%; under `CCCc1[nH]n(-c2ccc([N+](=O)[O-])cc2)c(=O)c1C=NCCCn1ccnc1`, -50.1%. For `Cc1cc(N2C(=O)C(O)=C(C(=O)c3cccs3)C2c2ccc(F)cc2)no1` (stereo not drawn) the value was 14.8%; for `CCOC(=O)C1(Cc2cccc(OC)c2)CCN(Cc2ccccc2OC)CC1`, -18.5%. For `Cc1ccc(-c2cc(-c3ccc(C)cc3)[n+](-c3ccc(C(=O)O)cc3)c(-c3ccc(C)cc3)c2)cc1.[O-][Cl+3]([O-])([O-])[O-]` the value was 17.7%; for `O=C(COc1ccc2ccc(=O)oc2c1)NCCc1c[nH]c2ccc(F)cc12`, 12.5%.

On to `CCOc1ccccc1C(=O)NCC(=O)NC(C)c1ccc(-n2ccnc2)cc1` (stereo not drawn), for which the “hERG current change (%, negative = inhibition) at 1uM” value is given as -58.3%. For `O=C(CCS(=O)(=O)c1ccc2c(c1)NC(=O)CS2)NCCc1ccc(Cl)cc1` the value was 10%; for `Cc1cccc2cc(C#N)c(NCCNC(=S)NCCCN3CCOCC3)nc12`, 4.84%.

Regarding `COc1ccc(C2c3c(oc4ccc(Cl)cc4c3=O)C(=O)N2CCN2CCOCC2)cc1` (stereo not drawn), the “hERG current change (%, negative = inhibition) at 1uM” value is on record as -24%. Under `COc1ccc(O)c(C2(O)C(=O)c3ccccc3C2=O)c1` stands 14.2%; under `COc1ccccc1C(=O)Nc1ccnn1C1CCN(C(=O)C(C)(C)C)CC1`, -6.95%; under `Cc1ccc(C(=O)Cn2c(=N)n(CCN3CCOCC3)c3ccccc32)cc1.[Br-]`, -20.3%. Turning to `CC(=O)N1CCC(C(=O)Nc2ccccc2)(N(Cc2ccccc2)C(=O)c2cccnc2)CC1`, the “hERG current change (%, negative = inhibition) at 1uM” value turned out to be 17.6%.

For `O=C1C=C(c2ccc3ncccc3c2)C[C@@H](c2ccc3c(c2)OCO3)C1`, the “hERG current change (%, negative = inhibition) at 1uM” value is reported as 9.3%. For `O=C(CCNS(=O)(=O)c1ccccc1F)N1CCN(Cc2ccccc2)CC1` the value was 8.79%. Under `CCCn1c(N2CCN(Cc3ccc(Cl)cc3)CC2)nc2ccccc21.Cl` stands -4.77%.

As to `Cn1cc(CN2CCC(n3nccc3NC(=O)c3ccccc3Cl)CC2)c2ccccc21`, the “hERG current change (%, negative = inhibition) at 1uM” value is -47.6%. Under `Cc1ccccc1S(=O)(=O)N1[C@@H](c2ccc(F)cc2)C(C(=O)O)=CC[C@H]1c1ccc(Cl)cc1` stands 8.27%; under `Cc1cc(OCCN2CC(C)OC(C)C2)ccc1[N+](=O)[O-].O=C(O)C(=O)O` (stereo not drawn), -5.36%. As for `O=C(CN1C(=O)c2cccnc2Oc2ccc(Cl)cc21)Nc1ccc(F)cc1`, the “hERG current change (%, negative = inhibition) at 1uM” value is recorded as 14.1%.

For `CCCn1c(=N)n(CC(O)COc2cccc(C)c2)c2ccccc21.Cl` (stereo not drawn), the “hERG current change (%, negative = inhibition) at 1uM” value is reported as -60%. For `CCOc1ccc(OCC(=O)Nc2ccc(OC)cc2[N+](=O)[O-])cc1` the value was 8.89%.

For the origin of these results see article PMC4336329 (PLoS ONE, 2015).
